# PubChem BioAssay (NCATS)
# Records with an inconclusive call do not appear. Entries that show only a call come without a potency. Active and inactive are the calls of the source. The call rests on the fitted dose curve; in most records, active means well fitted inhibition curve with a large enough effect; inconclusive means small, poorly fitted or top-dose-only effect; inactive means flat fitted curve, though single readings scatter.
# Tested on: Zika virus NS2B-NS3 protease
# Assay: Primary screen GU AMC qHTS for Zika virus inhibitors (AID 1347154); further: nearly all actives have a fitted effect of over 70% in size
# Details: Zika NS2B-NS3 unlinked protease, AMC fluorogenic substrate; series mostly up to 54.1 µM
# Method in brief: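 Unlinked Zika NS2B hydrophilic domain–NS3 protease complex at 25 nM in 10 mM Tris-HCl pH 8.0, 0.01% Tween 20, with an AMC peptide substrate. Fluorescence change (340/450 nm) over 15 min at room temperature, normalized to controls, fitted to 4-parameter Hill.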
# Potency means the concentration at half of the fitted maximal effect.
row,SMILES,Potency
1,O=C1CCC[C@@H]2[C@H]3CCCN4CCC[C@@H](CN12)[C@@H]34,inactive
2,Cc1ccc(Cl)c(O)c1,inactive
3,OCCCBr,inactive
4,CC(=O)OCC1=C(C(=O)O)N2C(=O)[C@@H](N)[C@@H]2SC1,inactive
5,Cc1c(C(=O)c2cccc3ccccc23)c2cccc3c2n1[C@H](CN1CCOCC1)CO3,inactive
6,C[C@]12CC[C@H]3[C@@H](CCC4=CC(=O)CC[C@@]43C)[C@H]1CC[C@H]2O,inactive
7,CC(C)NCC(O)c1ccc([N+](=O)[O-])cc1 (stereo unspecified),inactive
8,CCC1(CCC(C)C)C(=O)NC(=O)NC1=O,inactive
9,Fc1cc(Br)ccc1CBr,inactive
10,CO/C=C(/C(=O)OC)c1ccccc1Oc1cc(Oc2ccccc2C#N)ncn1,inactive
11,O=S(=O)(O)C(F)(F)C(F)(F)C(F)(F)C(F)(F)C(F)(F)C(F)(F)C(F)(F)C(F)(F)F,11.2 µM (active)
12,N=c1c2c(-c3ccccc3)c(-c3ccccc3)n(Cc3ccccc3)c2ncn1C1CCC(O)CC1 (stereo unspecified),inactive
13,CCCCC(CC)COC(=O)c1ccccc1C(=O)OCC(CC)CCCC (stereo unspecified),inactive
14,O=C(O)COc1ccccc1,inactive
15,O=[N+]([O-])/N=C1\NCCN1Cc1ccc(Cl)nc1,inactive
16,C[C@@H]1[C@H](O)[C@@H](C)C=CC=CCCC=CC=CC=CC=C[C@H](O[C@H]2O[C@@H](C)[C@H](O)[C@@H](N)[C@@H]2O)CC2O[C@](O)(C[C@@H](O)[C@H](O)CC[C@@H](O)C[C@@H](O)C[C@@H](O)CC(=O)O[C@H]1C)C[C@H](O)[C@H]2C(=O)O,inactive
